Source: PubChem BioAssay
HPGD block – HPGD (human) dehydrogenase inhibition | P15428 | purified HPGD, NADH fluorescence kinetic, PGE2 substrate | Potency, µM, without a hit: top-dose activity change, negative = inhibition, usual class: inhibitors | hit rate 4.3% among 150,000 | AID 894
Target sequence (P15428 whole entry, looked up): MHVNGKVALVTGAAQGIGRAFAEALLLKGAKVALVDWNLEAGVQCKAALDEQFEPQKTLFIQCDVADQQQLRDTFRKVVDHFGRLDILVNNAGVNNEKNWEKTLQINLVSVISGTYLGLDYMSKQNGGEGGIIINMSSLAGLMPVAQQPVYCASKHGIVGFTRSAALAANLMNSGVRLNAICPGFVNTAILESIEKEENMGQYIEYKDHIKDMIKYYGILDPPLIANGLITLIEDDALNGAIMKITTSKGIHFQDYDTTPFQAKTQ
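NADH formation kinetics: reaction with 30 uM PGE2 and 1 mM NAD+ (final), 20 nM enzyme, Tris-HCl pH 8 with Tween 20, after 15 min compound preincubation at room temperature. Fluorescence change, last versus first of five reads.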
ALDH1A1 inh – blocks purified human ALDH1A1 activity; Purified ALDH1A1, NADH fluorescence, propionaldehyde substrate; hit rate 7.3% among 220,000; P00352; Potency, µM (titrated, usually from 75.3 µM), for inactives: at the highest dose activity, negative = inhibition, hits mostly inhibitors; AID 1030;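 note: plate controls were no enzyme wells and a reference inhibitor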
Target sequence (P00352 whole entry, looked up): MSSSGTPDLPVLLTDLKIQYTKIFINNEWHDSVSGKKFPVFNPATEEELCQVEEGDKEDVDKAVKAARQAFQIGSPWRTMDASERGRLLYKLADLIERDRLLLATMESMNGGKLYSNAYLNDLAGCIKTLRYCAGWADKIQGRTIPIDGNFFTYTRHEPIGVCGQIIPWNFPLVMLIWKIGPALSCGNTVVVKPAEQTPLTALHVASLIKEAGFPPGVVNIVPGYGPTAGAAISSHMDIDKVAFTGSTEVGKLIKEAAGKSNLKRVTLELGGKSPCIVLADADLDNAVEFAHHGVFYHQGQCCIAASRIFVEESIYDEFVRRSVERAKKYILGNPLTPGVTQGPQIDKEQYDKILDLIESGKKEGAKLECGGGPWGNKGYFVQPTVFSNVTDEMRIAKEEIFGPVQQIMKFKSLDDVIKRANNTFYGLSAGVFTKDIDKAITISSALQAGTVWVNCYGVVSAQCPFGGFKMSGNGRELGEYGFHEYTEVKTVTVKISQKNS
KinaseGlo FLuc – counter-screen: inhibitors of Kinase-Glo firefly luciferase; Kinase-Glo luciferase, ATP luminescence, 8 min; Potency, µM (highest dose often 38.3 µM), without a hit: at the top dose activity change, negative = inhibition, hits mostly inhibitors; hit rate 0.28% among 200,000; Q27757; active = well fitted curve in the direction sought with a large enough effect; inconclusive = small, poorly fitted or top-dose-only effect, or another doubt; inactive = no such curve, though single readings can be large; an effect the other way counts as inactive or inconclusive; note: nearly all actives have a fitted effect of over 60% in size
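Compound is pinned into ATP-containing buffer (10 uM ATP, imidazole pH 7.2, 7 mM MgCl2). Kinase-Glo luciferase reagent is then added. Light output is recorded following an 8-min room-temperature incubation.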
LMNA splice mod – modulators of lamin A splicing; HeLa LMNA splicing GFP/RFP minigene ratio, 48 h; Potency, µM (series often up to 46.1 µM), for inactives: top-dose ratio change, negative = inhibition, usual class: inhibitors; hit rate 0.01% among 200,000; AID 1487; active = well fitted inhibition curve with a large enough effect in the signal ratio, with a control signal flat, not every such curve was filed as active; inconclusive = small, poorly fitted or top-dose-only effect, or effect the other way, or a change in a side signal; the % refers to the signal ratio
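S3 HeLa cells stably expressing lamin A-EGFP splicing minigene plus DsRed2, 600 cells/well, 48 h compound exposure at 37C. Laser-scanning cytometry; analysed as GFP (500-530 nm)/RFP (575-640 nm) total intensity ratio; 0.5% DMSO vehicle.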
IMPase Li cell – cell-permeable IMPase inhibitors with lithium potentiation. CHO-M1 cells, IP1 TR-FRET (IP-One), carbachol + lithium. hit rate 0.35% among 210,000. Potency, µM (top dose mostly 59.4 µM), for the others: at the top dose activity, negative = IMPase inhibition, hits mostly inhibitors; active = well fitted curve in the direction sought with a large enough effect; inconclusive = small, poorly fitted or top-dose-only effect, or another doubt; inactive = no such curve, though single readings can be large; an effect the other way counts as inactive or inconclusive;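 note: IP1 builds up when IMPase is blocked and the TR-FRET signal falls; plate controls were basal vehicle for no effect and high inhibitor control for full effect; nearly all actives have a fitted effect of over 50% in size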
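CHO cells stably expressing M1 receptor (2000/well, cultured 16–30 h) treated 30 min at 37C with compound plus low lithium. Cytosolic IP1 by TR-FRET (665/620 ratio and 620 channel) after 10 min lysis; AC50 by Hill fit.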
An asterisk follows results filed as active; [ ] = another dose, or the depositor's remark. This is a sample that favours compounds with a hit; in the whole collection about 9% have one here. Unless noted, calls come from the whole dose curve; as a rule, active = well fitted inhibition curve with a large enough effect (not every such curve was filed as active); inconclusive = small, poorly fitted or top-dose-only effect, or another doubt; inactive = no such curve, though single readings can be large or run the other way. Unless noted, % is set by controls: 0 for no effect and ±100 for the full control effect; potency is the fitted concentration of half-maximal effect.

CCN(CC)C(=O)CSc1nnc2[nH]c(=O)cc(C)n12 was read as LMNA splice mod 19.3%[46 µM].
`Cc1cccc(-n2c(C)cc(/C=C3\C(=N)N4N=C(CC(C)C)SC4=NC3=O)c2C)c1` gave HPGD block inconclusive, ALDH1A1 inh inconclusive, KinaseGlo FLuc -3.8%, LMNA splice mod 12.7% and IMPase Li cell 0.3%.
For O=C(Nc1ccccc1Cl)N1CCN(c2ccc3nnc(-c4ccccc4)n3n2)CC1 the results were HPGD block inconclusive, ALDH1A1 inh inconclusive, KinaseGlo FLuc -1.4%, LMNA splice mod -7.6% and IMPase Li cell 20.3%[38.3 µM].
For Cc1nnc(SCC(=O)NCC(=O)Nc2ccc(F)c(F)c2F)n1Cc1ccccc1 the results were ALDH1A1 inh -10.9%, KinaseGlo FLuc 2.1%, LMNA splice mod -6.1%[46 µM] and IMPase Li cell 2.5%.
`Cc1ccc(-c2n[nH]c(=S)n2/N=C/c2ccncc2)cc1` gave ALDH1A1 inh 5.4%, KinaseGlo FLuc -1.6% and IMPase Li cell 1.5%.
Screening CCN(CC)C(=O)c1cccc(-c2ccc(OC)cc2)c1 returned HPGD block 14.1µM*, ALDH1A1 inh 15.5%, KinaseGlo FLuc 0.5%, LMNA splice mod inconclusive and IMPase Li cell 4.1%[38.3 µM].
For O=C(NNc1c(Cl)cccc1Cl)c1cccs1 the results were ALDH1A1 inh 25.1µM*.
Cc1csc2c(N3CCN(C(=O)c4ccc(C(C)(C)C)cc4)CC3)ncnc12 was read as ALDH1A1 inh 15.8µM*.
`CCN1C(=O)[C@@H]2[C@H]3C(=CC[C@@H]2C1=O)C1(OCCCO1)[C@H]1O[C@@H]1[C@H]3O` gave ALDH1A1 inh 1.78µM*.
Screening O=C(CSc1ncn[nH]1)Nc1cc(S(=O)(=O)N2CCCC2)ccc1Cl returned ALDH1A1 inh 15.8µM*, KinaseGlo FLuc -0.4% and IMPase Li cell 6.9%.
For O=C(c1ccc(S(=O)(=O)c2ccc(F)cc2)c([N+](=O)[O-])c1)N1CCCCCC1 the results were HPGD block -14.3%, ALDH1A1 inh -2.6%, KinaseGlo FLuc -1.8%, LMNA splice mod inconclusive and IMPase Li cell 15.5%.
For CCOC(=O)C(=O)N1CCC(C(=O)OC)CC1 the results were ALDH1A1 inh -3.0%, KinaseGlo FLuc 0.9% and IMPase Li cell -4.3%.
C[C@H]1[C@H](C)CC[C@]2(C(=O)O)CC[C@]3(C)C(=CCC4[C@@]5(C)C[C@@H](O)[C@H](O)[C@@](C)(CO)[C@@H]5CC[C@]43C)[C@H]12 (stereo partly drawn) was read as HPGD block -3.8%, ALDH1A1 inh 4.0%, KinaseGlo FLuc 1.7% and IMPase Li cell 8.3%.
Screening CC1CCc2onc(C(=O)N3CCN(c4ccccc4)CC3)c2C1 (stereo not drawn) returned LMNA splice mod -8.8%[46 µM].
For CCCC(=O)Nc1nc(C)c(-c2csc(Nc3ccccc3C)n2)s1 the results were HPGD block 31.6µM*, ALDH1A1 inh 10µM*, KinaseGlo FLuc 1.4%, LMNA splice mod 3.8% and IMPase Li cell 4.9%[38.3 µM].
For O=S(=O)(NC1CC1)c1ccc(S(=O)(=O)N2CCCc3ccccc32)cc1 the results were HPGD block -4.2%, ALDH1A1 inh inconclusive, KinaseGlo FLuc -3.8%, LMNA splice mod inconclusive and IMPase Li cell 0.5%[38.3 µM].
Cc1nc(NS(=O)(=O)c2ccccc2)sc1C(C)(C)C was read as HPGD block -9.9%, ALDH1A1 inh 5.01µM*, KinaseGlo FLuc 0.9%, LMNA splice mod inconclusive and IMPase Li cell 2.6%.
For O=C(Nc1ccc2c(c1)OCO2)C1CCCCN1S(=O)(=O)c1ccccc1 (stereo not drawn) the results were HPGD block -7.0%, ALDH1A1 inh inconclusive, KinaseGlo FLuc -6.1%, LMNA splice mod 4.5% and IMPase Li cell 9.4%[38.3 µM].
Screening CCCC1CCc2c(sc(N)c2C(N)=O)C1 (stereo not drawn) returned HPGD block -11.8%, ALDH1A1 inh 10µM*, KinaseGlo FLuc -5.9%, LMNA splice mod -6.8% and IMPase Li cell -8.2%[38.3 µM].
For COc1ccc(C(C)=O)cc1COC(=O)Cc1n[nH]c(=O)c2ccccc12 the results were HPGD block 22.4µM*, ALDH1A1 inh inconclusive, KinaseGlo FLuc 10.4%, LMNA splice mod 10.3% and IMPase Li cell 3.8%[38.3 µM].
O=C(Cc1cccs1)NCc1ccncc1 was read as HPGD block -13.7%, ALDH1A1 inh -7.7%, KinaseGlo FLuc -0.6%, LMNA splice mod 5.0% and IMPase Li cell -6.3%[38.3 µM].
For Cc1cc(SCC(=O)O)nc2ccccc12 the results were ALDH1A1 inh 0.1%, KinaseGlo FLuc -0.2%, LMNA splice mod 13.6%[46 µM] and IMPase Li cell -1.3%.
`C/C(=N/NC(=O)CN1CCN(S(=O)(=O)c2ccc(Br)cc2)CC1)c1ccco1` gave HPGD block -0.8%, ALDH1A1 inh -4.8%, KinaseGlo FLuc 0.5%, LMNA splice mod 6.8% and IMPase Li cell 1.9%.
`O=C(O)COc1ccccc1/C=N/NC(=O)Cc1csc(Nc2cccc(C(F)(F)F)c2)n1` gave ALDH1A1 inh -7.4%, KinaseGlo FLuc -2.5%, LMNA splice mod -3.7%[46 µM] and IMPase Li cell 6.3%.
`CC(C)CC(=O)NS(=O)(=O)c1ccc(N)cc1` gave HPGD block -2.0%, ALDH1A1 inh 10µM*, KinaseGlo FLuc -1.4%, LMNA splice mod -7.1% and IMPase Li cell -0.4%.
`O=C(c1cc(-c2ccco2)nn1-c1cccc(Cl)c1)N1CCCCC1` gave HPGD block 1.58µM*, ALDH1A1 inh 3.55µM*, KinaseGlo FLuc 4.2%, LMNA splice mod 1.0% and IMPase Li cell 21.2%[38.3 µM].
Screening CCn1ccc2cc(S(=O)(=O)N3CCCN(C(=O)Nc4ccccc4OC)CC3)ccc21 returned LMNA splice mod -7.5%[46 µM].
Cc1ccc(NC(=O)Cn2cc(C(=O)c3ccco3)c3ccccc32)cc1 was read as LMNA splice mod 7.8%[46 µM].
For O=C(/C=C/c1ccc(S(=O)(=O)N2CCOCC2)cc1)NC(=S)Nc1ccc(Cl)cc1Cl the results were ALDH1A1 inh 1.12µM*, KinaseGlo FLuc 1.0%, LMNA splice mod inconclusive and IMPase Li cell -2.0%.
Cc1cc(Cl)ccc1N(CC(=O)NCCSCc1ccco1)S(C)(=O)=O was read as ALDH1A1 inh 12.6µM*, KinaseGlo FLuc 0.3%, LMNA splice mod inconclusive and IMPase Li cell 6.0%.
Screening CC(=O)c1cnc2n(c1=O)CCS2 returned ALDH1A1 inh 9.5%, KinaseGlo FLuc 5.5%, LMNA splice mod 15.1%[46 µM] and IMPase Li cell -4.8%.
CC1(C)Cc2nc3nc(SCC(=O)NCc4ccccc4)n(-c4ccccc4)c(=O)c3cc2CO1 was read as HPGD block -7.4%, ALDH1A1 inh 3.55µM*, KinaseGlo FLuc 0.3%, LMNA splice mod 1.7% and IMPase Li cell -2.7%[38.3 µM].
Screening Cc1ccccc1NC(=O)Cn1c(=O)sc2ccccc21 returned ALDH1A1 inh 11.5%, KinaseGlo FLuc -3.5%, LMNA splice mod 1.8%[46 µM] and IMPase Li cell 8.9%.
